# Screening data: PubChem BioAssay, National Center for Advancing Translational Sciences (NCATS)
# VDR inhibitor: inhibitors of human vitamin D receptor. Potency, µM, inactives show max response, negative = inhibition, actives largely listed as inhibitors. VDR-SRC2-3 peptide fluorescence polarization, 2 h. AID 504847. 0.93% of 400,000 active
#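 The screen uses fluorescence polarization to detect compounds that interfere with recruitment of the SRC2-3 coactivator peptide to VDR; plates are read after 2 h at room temperature.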
# PLK1 PBD block: inhibitors of human PLK1 polo-box domain binding; Plk1 PBD binding of FITC phosphopeptide, fluorescence polarization; Potency, µM, for the others: max response, negative = inhibition, actives largely listed as inhibitors; AID 720504; 2.8% of 360,000 active; P53350; note: series mostly up to about 57 µM; nearly all actives have a fitted effect of over 65% in size
# Target sequence (P53350 whole entry, looked up, the tested form may be a part): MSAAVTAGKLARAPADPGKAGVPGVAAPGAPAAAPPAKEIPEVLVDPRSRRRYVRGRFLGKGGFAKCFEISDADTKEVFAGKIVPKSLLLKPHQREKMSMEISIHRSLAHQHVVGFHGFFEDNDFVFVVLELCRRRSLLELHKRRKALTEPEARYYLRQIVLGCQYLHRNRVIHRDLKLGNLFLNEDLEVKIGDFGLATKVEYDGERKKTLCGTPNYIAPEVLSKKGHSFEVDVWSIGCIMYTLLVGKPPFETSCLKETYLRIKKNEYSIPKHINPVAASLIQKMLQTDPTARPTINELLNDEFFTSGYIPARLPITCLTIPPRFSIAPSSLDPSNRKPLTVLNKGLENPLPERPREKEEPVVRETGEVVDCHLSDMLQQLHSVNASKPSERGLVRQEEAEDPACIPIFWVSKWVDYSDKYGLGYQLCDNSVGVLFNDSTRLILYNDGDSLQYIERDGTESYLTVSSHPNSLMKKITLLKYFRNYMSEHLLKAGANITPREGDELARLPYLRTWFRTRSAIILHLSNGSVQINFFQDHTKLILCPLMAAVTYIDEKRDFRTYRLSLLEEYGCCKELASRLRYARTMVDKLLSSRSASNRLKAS
# 12-LOX inh: inhibitors of human 12S-lipoxygenase ALOX12; P18054; purified 12hLO, xylenol orange hydroperoxide absorbance; Potency, µM (doses to about 108 µM), inactives show top-dose activity change, negative = inhibition, hits mostly inhibitors; 1.1% of 580,000 active
#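 Purified human 12hLO at 150 nM in 25 mM Hepes, 0.01% Triton X-100, pH 7.0, preincubated 15 min at room temperature with compound. Reaction started with 40 uM arachidonic acid, 30 min at room temperature. Hydroperoxide measured by Fe-xylenol orange, 573/405 nm absorbance ratio.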
# Sfp inh: Sfp phosphopantetheinyl transferase inhibition; 3.5% of 310,000 active; Q9F4F7; Potency, µM, inactives show largest response in the series, negative = inhibition, most hits filed as inhibitors; AID 1490; Biochemical Sfp PPTase activity, qHTS;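 note: the enzyme is Sfp with the accession as filed and its product quenches rhodamine fluorescence; 0% = enzyme reaction without inhibitor and -100% = no enzyme wells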
#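 Fluorescence-quenching assay with 15 nM Sfp, 5 uM rhodamine-CoA and 12.5 uM BHQ-2-labelled ybbR peptide in pH 7.6 Hepes/MgCl2 buffer. Enzyme was pre-incubated with compound for 15 min at room temperature. Rate was taken from the 30-min fluorescence change (525/598 nm).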
# Starred values were filed as active, the others as inactive; ? = inconclusive; / = no result shown; [ ] = remark or other dose. Hits are enriched below; roughly 4.2% of the tested compounds scored in any of these assays. Calls come from the whole dose curve; as a rule, active = well fitted curve in the direction sought with a large enough effect; inconclusive = small, poorly fitted or top-dose-only effect, or another doubt; inactive = no such curve, though single readings can be large; an effect the other way counts as inactive or inconclusive. Unless noted, % is set by controls: 0 for no effect and ±100 for the full control effect; potency is the fitted concentration of half-maximal effect.
SMILES,VDR inhibitor,PLK1 PBD block,12-LOX inh,Sfp inh
Cc1ccccc1CN1CCN(CC2CC3C=CC2C3)CC1 (stereo not given),14%,-8%,?,79µM*
CCCn1c(NCCc2ccccc2)nc2c1c(=O)n(C)c(=O)n2C,/,/,25%,/
CN1/C(=C/C(=S)NC(=O)C2CCC2)C(C)(C)c2ccccc21,-19%,-16%,?,?
CCOc1cc(C(N)=O)cc(Br)c1OC,1%,30µM*,1%,-17%
O=C1NC2c3c(Cl)sc(Cl)c3C(=O)C2O1 (stereo not given),?,15µM*,40µM*,/
N#C/C(=C/c1ccncc1)c1nc2ccccc2s1,71µM*,-9%,-27%,-13%
O=C(NC(=S)Nc1nc2ccc(F)cc2s1)c1ccco1,19%,-4%,-20%,56µM*
COc1ccc(NC(=S)NC(NC(=O)C(C)C)C(Cl)(Cl)Cl)c([N+](=O)[O-])c1 (stereo not given),3%,27µM*,?,-31%
Cc1cccc(OC(=O)c2cncc(Br)c2)c1,-16%,27µM*,-12%,-7%
CCN(CC(=O)Nc1ccc(NC(C)=O)cc1)C(=O)COc1ccc2ccccc2c1,-26%,-7%,-16%,/
Cc1cc(Sc2ncnc(N)c2[N+](=O)[O-])ncn1,?,?,/,50µM*
O=C(CCn1ccn2nc3c(c2c1=O)CCCC3)N1CCN(c2ccc(F)cc2)CC1,/,/,28%,/
Cc1ccc(C2=NC3(CCN(C(=O)COc4cccc(C)c4)CC3)ON2)cc1,/,/,89µM*,/
O=C(c1ccccc1F)N1CC(Oc2ccc(-c3nc(-c4ccccc4)no3)cc2)C1,/,/,14%,/
S=c1[nH]nc(-c2cccnc2)n1C1CCCCC1,0%,-4%,-18%,-19%
Cc1nc(NS(=O)(=O)c2ccccc2C)c2c3c(sc2n1)CCC3,25%,-9%,8%,9%
CCCCCc1ccc(OCCCC[n+]2ccccc2)c(CCCCC)c1,18%,-9%,/,35µM*
C=CCc1c(O)nc(SCC(=O)c2ccccc2)[nH]c1=O,0%,?,0%,?
O=C(/C=C/c1cccs1)N1CCN(c2ccc(O)cc2)CC1,0%,-11%,?,45µM*
O=C(NC(=S)Nc1ccc(S(=O)(=O)Nc2nccs2)cc1)c1cccnc1,-5%,?,?,-20%
CC(NC(=O)Nc1ccc(O)cc1)(C(F)(F)F)C(F)(F)F,-9%,-4%,-41%,-4%
S=C1Nc2ccccc2CS1,/,-15%,-7%,/
O=C(CSc1nc(-c2ccccc2)cc(=O)[nH]1)N1CCc2ccccc21,?,3µM*,-22%,10%
CC1=CC(=O)C=C(C)C1=NOC(=O)c1cccc([N+](=O)[O-])c1,3%,9.5µM*,0%,-22%
CN1CCN(C(=O)[C@@H]2CCC[C@@H](NCc3cnn(C)c3)CN(C)C(=O)C2)CC1,/,/,-1%[176 µM],/
SMILES,VDR inhibitor,PLK1 PBD block,12-LOX inh,Sfp inh
CCOc1ccc(CC(=O)NCCn2ccn3nc(-c4ccc(C)cc4C)cc3c2=O)cc1,/,/,10%,/
CC(C)(C)c1ccccc1OCCCCCn1ccnc1,7%,?,-29%,56µM*
Cc1cc(/C=C(\C#N)C(=O)OCC(=O)N(C)c2c(N)n(Cc3ccccc3)c(=O)[nH]c2=O)c(C)n1CC(C)C,/,-1%,-14%,/
COc1ccc(NC(=O)COC(=O)Cn2nnc3ccccc32)cc1,6%,-3%,6%,0%
CC1CCc2c(sc3ncnc(SCC(=O)N(C)C)c23)C1 (stereo not given),/,/,-11%,/
Cc1nnc(NC(=O)C2CC(=O)N(c3n[nH]c4cc(Br)ccc34)C2)s1 (stereo not given),/,/,-23%,/
COC(=O)c1ccc(NC(=O)CCS(=O)(=O)c2ccc3c(c2)NC(=O)C(C)S3)cc1 (stereo not given),?,6µM*,46%,15%
O=C(NC(Cc1ccccc1)C(=O)O)/C(=C/c1ccccc1)NC(=O)c1ccc(Br)o1 (stereo not given),4%,0%,-21%,25%
CS(=O)(=O)Nc1cccc(-c2cncnc2NCc2ccccc2)c1,?,/,40µM*,-15%
